In PubChem BioAssay (NCI):
Compounds without any hit were thinned out: in the full panel of roughly 83,000, 20% have a hit.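 Results are percent growth after 48 hours of single-concentration exposure. 100 means growth as in untreated cells, lower positive values show inhibition; negative values down to -100 show cell death.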 The source made the active and inactive calls. Rule for the calls: active = growth percent below 10; inactive = the rest.

Key:
Assay in all cases: NCI-60 one-dose screen, 48 h (100 = growth as untreated, 0 = no growth, -100 = all killed)
Settings in all cases: 10 µM unless noted
HCT-15 colon = tested on: HCT-15 colon
HT29 colon = tested on: HT29 colon
SNB-75 CNS = tested on: SNB-75 CNS
SNB-19 CNS = tested on: SNB-19 CNS
U251 CNS = tested on: U251 CNS
PC-3 prostate = tested on: PC-3 prostate
SK-MEL-5 melanoma = tested on: SK-MEL-5 melanoma
UACC-62 melanoma = tested on: UACC-62 melanoma
SK-MEL-28 melanoma = tested on: SK-MEL-28 melanoma
SK-MEL-2 melanoma = tested on: SK-MEL-2 melanoma
SN12C renal = tested on: SN12C renal
UO-31 renal = tested on: UO-31 renal
TK-10 renal = tested on: TK-10 renal
ACHN renal = tested on: ACHN renal
CAKI-1 renal = tested on: CAKI-1 renal
A498 renal = tested on: A498 renal
LOX IMVI melanoma = tested on: LOX IMVI melanoma
EKVX NSCLC = tested on: EKVX NSCLC
CCRF-CEM leukemia = tested on: CCRF-CEM leukemia
MOLT-4 leukemia = tested on: MOLT-4 leukemia

Measured: growth

COc1ccc(-c2nc3ccccn3c2-c2nc3ccc(Cl)cc3[nH]2)cc1
inactive: HCT-15 colon 89.1% | HT29 colon 83.7% | SNB-75 CNS 67.5% | SNB-19 CNS 96.2% | U251 CNS 92.9% | PC-3 prostate 57.5% | SK-MEL-5 melanoma 83% | UACC-62 melanoma 86.3% | SK-MEL-28 melanoma 101% | SK-MEL-2 melanoma 97.5% | SN12C renal 97.3% | UO-31 renal 97.6% | TK-10 renal 103% | ACHN renal 86.3% | CAKI-1 renal 93.2% | A498 renal 91.9%

Nc1nc2c3ccncc3cc(-c3cccc(Cl)c3)c2c2cnccc12
inactive: HCT-15 colon 28.5% | HT29 colon 33.2% | SNB-75 CNS 57% | SNB-19 CNS 51.4% | U251 CNS 29.2% | PC-3 prostate 20% | SK-MEL-5 melanoma 50.4% | SK-MEL-28 melanoma 53.1% | SK-MEL-2 melanoma 59.1% | EKVX NSCLC 62.2% | SN12C renal 36.4% | UO-31 renal 29.7% | TK-10 renal 32.3% | ACHN renal 26.6% | CAKI-1 renal 29.1% | CCRF-CEM leukemia 20%
active: LOX IMVI melanoma -50.9% | A498 renal -12% | MOLT-4 leukemia 3.17%

C[C@H]1OC(=O)/C=C/[C@@H](O)[C@@H](O)CCCCCCCC[C@@H]1O
inactive: HCT-15 colon 101% | HT29 colon 87% | SNB-75 CNS 90.5% | SNB-19 CNS 100% | U251 CNS 90.2% | PC-3 prostate 85.2% | SK-MEL-5 melanoma 98% | LOX IMVI melanoma 102% | SK-MEL-28 melanoma 108% | SK-MEL-2 melanoma 102% | EKVX NSCLC 99.6% | SN12C renal 101% | UO-31 renal 82.6% | TK-10 renal 96.9% | ACHN renal 100% | CAKI-1 renal 96.3% | A498 renal 71.1% | CCRF-CEM leukemia 62.4% | MOLT-4 leukemia 106%

O=c1[nH]c2c3ccncc3cc(-c3cccc(Cl)c3)c2c2cnccc12
inactive: HCT-15 colon 43.3% | HT29 colon 28.1% | SNB-19 CNS 75.7% | U251 CNS 13.4% | PC-3 prostate 42.2% | SK-MEL-5 melanoma 46.3% | LOX IMVI melanoma 19.9% | SK-MEL-28 melanoma 25% | SK-MEL-2 melanoma 64.1% | EKVX NSCLC 74.8% | SN12C renal 57.1% | UO-31 renal 30.6% | ACHN renal 17.2% | CAKI-1 renal 63.3% | A498 renal 50.2% | CCRF-CEM leukemia 56.4% | MOLT-4 leukemia 76.9%
active: SNB-75 CNS -21.8% | TK-10 renal 0.334%

COc1cc2ncnc(Nc3ccc(OCc4cccc(F)c4)c(Cl)c3)c2cc1NC(=O)C1CCCC1
inactive: HCT-15 colon 80.2% | HT29 colon 82.3% | SNB-75 CNS 69.2% | SNB-19 CNS 83.3% | U251 CNS 91.8% | PC-3 prostate 63.3% | SK-MEL-5 melanoma 95% | LOX IMVI melanoma 87.5% | SK-MEL-28 melanoma 90.1% | SK-MEL-2 melanoma 86.2% | EKVX NSCLC 37.6% | SN12C renal 85.2% | UO-31 renal 30.5% | TK-10 renal 18.4% | ACHN renal 47.6% | CAKI-1 renal 55.9% | A498 renal 20.8% | CCRF-CEM leukemia 92.6% | MOLT-4 leukemia 84%

C[C@@H]1CCCCCCCCC[C@H](O)C(=O)C[C@@H](SC[C@@H](O)C(=O)O)C(=O)O1
inactive: HCT-15 colon 87.3% | HT29 colon 82.1% | SNB-75 CNS 95.2% | SNB-19 CNS 102% | U251 CNS 89.4% | PC-3 prostate 83% | SK-MEL-5 melanoma 104% | LOX IMVI melanoma 71.8% | SK-MEL-28 melanoma 107% | SK-MEL-2 melanoma 100% | EKVX NSCLC 105% | SN12C renal 93.6% | UO-31 renal 87.2% | TK-10 renal 95.2% | ACHN renal 96.6% | CAKI-1 renal 102% | A498 renal 167% | CCRF-CEM leukemia 59.4% | MOLT-4 leukemia 70.2%

CC(=O)OC(C)COc1ccc(-c2ccccc2)cc1 (centres undefined)
inactive: HCT-15 colon 107% | HT29 colon 86% | SNB-75 CNS 89.6% | SNB-19 CNS 103% | U251 CNS 76.4% | PC-3 prostate 86.1% | SK-MEL-5 melanoma 99.8% | LOX IMVI melanoma 110% | SK-MEL-28 melanoma 104% | SK-MEL-2 melanoma 95% | EKVX NSCLC 101% | SN12C renal 104% | UO-31 renal 106% | TK-10 renal 80.7% | ACHN renal 101% | CAKI-1 renal 94.7% | A498 renal 92.7% | CCRF-CEM leukemia 99.6% | MOLT-4 leukemia 100%

CCOC(=O)N1CCN(CCCCOc2ccc(C(C)(C)CC)cc2)CC1
inactive: HCT-15 colon 87.7% | HT29 colon 78.1% | SNB-75 CNS 106% | SNB-19 CNS 108% | U251 CNS 88.5% | PC-3 prostate 71.5% | SK-MEL-5 melanoma 88.6% | LOX IMVI melanoma 99.7% | SK-MEL-28 melanoma 100% | SK-MEL-2 melanoma 95.8% | EKVX NSCLC 99.1% | SN12C renal 95.7% | UO-31 renal 83.1% | TK-10 renal 120% | ACHN renal 97.3% | CAKI-1 renal 85.8% | A498 renal 108% | CCRF-CEM leukemia 73% | MOLT-4 leukemia 67.2%

COc1ccc(/C=C/C(=O)NCCO)cc1
inactive: HCT-15 colon 98% | HT29 colon 96.1% | SNB-75 CNS 80.7% | SNB-19 CNS 111% | U251 CNS 94.8% | PC-3 prostate 91.8% | SK-MEL-5 melanoma 101% | LOX IMVI melanoma 95.9% | SK-MEL-28 melanoma 104% | SK-MEL-2 melanoma 103% | EKVX NSCLC 98.7% | SN12C renal 108% | UO-31 renal 84.6% | TK-10 renal 92% | ACHN renal 101% | CAKI-1 renal 90.8% | A498 renal 85% | CCRF-CEM leukemia 104% | MOLT-4 leukemia 101%

CCCCC/C(=C\c1ccccc1)C1OC(C)C(C)O1 (centres undefined)
inactive: HCT-15 colon 109% | HT29 colon 81.3% | SNB-75 CNS 92.2% | SNB-19 CNS 98.6% | U251 CNS 86.3% | PC-3 prostate 69.6% | SK-MEL-5 melanoma 92.8% | LOX IMVI melanoma 97.9% | SK-MEL-28 melanoma 106% | SK-MEL-2 melanoma 83.5% | EKVX NSCLC 103% | SN12C renal 97.2% | UO-31 renal 101% | TK-10 renal 91% | ACHN renal 101% | CAKI-1 renal 93.6% | A498 renal 105% | CCRF-CEM leukemia 97.2% | MOLT-4 leukemia 110%

CCC(c1ccc(OC)cc1)C(CC)c1ccc(O)c(CN2CCCCC2)c1 (centres undefined)
inactive: HCT-15 colon 33.6% | HT29 colon 24.7% | SNB-75 CNS 94.5% | SNB-19 CNS 90.6% | U251 CNS 72.8% | PC-3 prostate 54.3% | SK-MEL-5 melanoma 30.6% | LOX IMVI melanoma 75.9% | SK-MEL-28 melanoma 41.6% | SK-MEL-2 melanoma 79.7% | EKVX NSCLC 64.6% | SN12C renal 66% | UO-31 renal 39.6% | TK-10 renal 84.6% | ACHN renal 82.3% | CAKI-1 renal 61.6% | A498 renal 72.8% | CCRF-CEM leukemia 68.7% | MOLT-4 leukemia 62.7%

COC(c1ccccc1)(c1ccccc1)c1ccccc1
inactive: HCT-15 colon 104% | HT29 colon 100% | SNB-75 CNS 87.7% | SNB-19 CNS 96% | U251 CNS 107% | PC-3 prostate 102% | SK-MEL-5 melanoma 103% | LOX IMVI melanoma 99.2% | SK-MEL-28 melanoma 109% | SK-MEL-2 melanoma 118% | EKVX NSCLC 85.3% | SN12C renal 97% | UO-31 renal 105% | TK-10 renal 123% | ACHN renal 101% | CAKI-1 renal 72.1% | A498 renal 104% | CCRF-CEM leukemia 131% | MOLT-4 leukemia 123%

COc1ccc(-c2nc(Nc3ccc(-c4nc5ccccc5[nH]4)cc3)nc(N3CCOCC3)n2)cc1
active: HCT-15 colon -62.2% | HT29 colon -23.1% | SNB-75 CNS -19.2% | U251 CNS 6.38% | PC-3 prostate 2.31% | SK-MEL-5 melanoma -90.7% | LOX IMVI melanoma -75.6% | SK-MEL-28 melanoma -34% | SK-MEL-2 melanoma -19.2% | EKVX NSCLC 7.91% | UO-31 renal -43.5% | ACHN renal 9% | CAKI-1 renal -56.6% | A498 renal -32.1% | CCRF-CEM leukemia -1.84% | MOLT-4 leukemia 1.78%
inactive: SNB-19 CNS 17.5% | SN12C renal 40.8% | TK-10 renal 43.9%
